Screening data deposited in PubChem by National Center for Advancing Translational Sciences (NCATS).
PGK inhibitor: blocks T. brucei phosphoglycerate kinase | PGK/GAPDH coupled, Kinase-Glo luminescence, 60 min | Potency, µM (titrated, usually from 57.5 µM), for the others: at the top dose activity change, negative = inhibition, usual class: inhibitors | actives 0.043% (n = 380,000) | AID 602233; note: % is set by controls: 0 for no effect and ±100 for the full control effect; nearly all actives have a fitted effect of over 60% in size
Target sequence (P07378 whole entry, looked up): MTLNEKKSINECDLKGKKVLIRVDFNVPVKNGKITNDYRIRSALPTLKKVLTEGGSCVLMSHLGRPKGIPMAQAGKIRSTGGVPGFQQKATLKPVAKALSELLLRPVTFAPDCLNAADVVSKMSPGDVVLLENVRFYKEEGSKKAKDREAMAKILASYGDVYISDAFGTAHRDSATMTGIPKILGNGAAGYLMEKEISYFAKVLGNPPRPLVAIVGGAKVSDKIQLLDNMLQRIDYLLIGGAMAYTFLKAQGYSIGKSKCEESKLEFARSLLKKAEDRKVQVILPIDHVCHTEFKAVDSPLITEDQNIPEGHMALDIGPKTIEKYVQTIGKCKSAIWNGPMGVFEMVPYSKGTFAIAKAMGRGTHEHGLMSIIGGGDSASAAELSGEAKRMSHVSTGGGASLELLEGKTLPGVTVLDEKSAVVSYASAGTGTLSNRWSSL
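Recombinant glycosomal PGK reaction used 1,3-bisphosphoglycerate generated in-well by GAPDH (100nM final) in 100mM TEA pH 7.6, 5mM MgCl2, 0.01% Tween-20. After 60 minutes at room temperature, ATP was read by Kinase-Glo Plus luminescence end-point.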
Tb PFK inh-1: blocks T. brucei phosphofructokinase; O15648; actives 0.17% (n = 330,000); AID 485367; T. brucei PFK, ADP-Glo luminescence; Potency, µM (series often up to 57.5 µM), without a hit: at the highest dose activity, negative = inhibition, hits mostly inhibitors;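 note: 0% = uninhibited 1x PFK enzyme wells and -100% = no-enzyme wells; nearly all actives have a fitted effect of over 60% in size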
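PFK 1.25 nM, F6P 0.5 mM, ATP 0.1 mM, 0.1 M TEA pH 8.0, 5 mM MgCl2, 0.01% Tween20, 0.1% BSA; 45 min RT. ADP-Glo readout. qHTS titration up to 57 uM; curves fitted, compounds curve-classed.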
RGS4 inh: inhibitors of human regulator of G protein signaling 4. P49798. Transcreener GDP fluorescence polarization, RGS4-accelerated GTP hydrolysis. Potency, µM (highest dose often 114 µM), inactives show at the highest dose activity change, negative = inhibition, actives largely listed as inhibitors. actives 0.039% (n = 390,000). AID 504845; note: % is set by controls: 0 for no effect and ±100 for the full control effect; nearly all actives have a fitted effect of over 75% in size
Target sequence (P49798 whole entry, looked up): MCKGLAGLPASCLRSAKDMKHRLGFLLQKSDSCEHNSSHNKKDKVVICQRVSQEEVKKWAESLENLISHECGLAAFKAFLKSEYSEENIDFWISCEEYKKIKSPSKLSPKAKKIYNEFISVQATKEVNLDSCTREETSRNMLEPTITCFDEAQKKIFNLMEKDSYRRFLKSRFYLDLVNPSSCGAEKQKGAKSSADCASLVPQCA
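MLSMR compounds (23 nl, pin-transferred) preincubated 10 min at room temperature with a 500nM (2x) first reagent, then RGS4 at 900nM (2x) plus Transcreener GDP mix added; fluorescence polarization (620/688 nm) read before and after 90 min at 30 °C.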
Chronic BCR inh: chronic active BCR signaling inhibition | ABC-DLBCL IkBa-CBG/CBR reporter, luminescence ratio, 4 h | Potency, µM (series often up to 46.1 µM), inactives show at the top dose activity change, negative = inhibition, actives largely listed as inhibitors | actives 0.05% (n = 340,000); active = well fitted inhibition curve with a large enough effect in the signal ratio, with a control signal flat, not every such curve was filed as active; inconclusive = small, poorly fitted or top-dose-only effect, or effect the other way, or a change in a side signal; the % refers to the signal ratio;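 note: plate controls were basal doxycycline-induced cells for no effect and cells given 10 µM MG132 for full effect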
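TMD8 ABC-DLBCL cells carrying doxycycline-inducible green luciferase fused to IkappaBalpha plus unfused red luciferase were exposed to compounds (up to 46 uM) for 4 hrs at 37C. Activity came from the overlap-corrected green/red luminescence ratio.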
USP2a inh: USP2a (human) protease inhibition. USP2 core, Ub-CHOP2 coupled fluorogenic reporter, 485/531. Potency, µM (highest dose often 38.3 µM), for the others: top-dose activity change, negative = inhibition, actives largely listed as inhibitors. actives 0.01% (n = 330,000). AID 463254;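 note: plate controls were DMSO wells for no effect and full inhibition by NEM control for full effect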
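Cell-free coupled assay: 10nM USP2 core preincubated 30min RT with compound in Tris-HCl pH 8.0/CaCl2/CHAPS buffer, then 25nM Ub-CHOP2 and 25nM reporter substrate; fluorescence (Ex 485/Em 531) read after 60min RT, normalized to NEM inhibition, concentration-response curves fitted.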
TbPFK ATP: inhibits T. brucei PFK measured by ATP depletion; actives 47% (n = 1,100); Potency, µM (series often up to 57.5 µM), for the others: at the highest dose inhibition; shares compounds with Tb PFK inh-1; Tb PFK enzyme, ATP depletion, Kinase-Glo Plus luminescence; calls by dose curve; note: nearly all actives have a fitted effect of over 60% in size
Tb PFK inh-2: T. brucei PFK enzyme inhibition, hit validation | Potency, µM (top dose mostly 57.5 µM), for inactives: at the top dose activity change, negative = inhibition, most hits filed as inhibitors | shares compounds with Tb PFK inh-1 | AID 504637 | purified T. brucei PFK, ADP-Glo luminescence, 45 min | actives 41% (n = 1,100);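 note: plate controls were full PFK enzyme control for no effect and no enzyme control for full effect; nearly all actives have a fitted effect of over 60% in size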
Active calls of the source: *; i = inactive; ? = inconclusive; · = no result shown; [ ] = remark or other dose. Shown are actives, neighbours in structure and some others; about 0.25% of the full set was active somewhere. Unless noted, calls come from the whole dose curve; as a rule, active = well fitted curve in the direction sought with a large enough effect; inconclusive = small, poorly fitted or top-dose-only effect, or another doubt; inactive = no such curve, though single readings can be large; an effect the other way counts as inactive or inconclusive. Potency is the fitted concentration of half-maximal effect.

SMILES	PGK inhibitor	Tb PFK inh-1	RGS4 inh	Chronic BCR inh	USP2a inh	TbPFK ATP	Tb PFK inh-2
Oc1cc2c(cc1O)C1c3ccc(O)c(O)c3OCC1(O)C2 (stereo not drawn)	?	?	?	?	4%	?	0.85µM*
O=C(Cc1ccc(Cl)c(Cl)c1)NNC(=S)NCC1CCCO1 (stereo not drawn)	-8%	?	-9%	-5%	3%	21µM*	?
Cc1cc(C)c(NC(=S)NCC2CCN(C(C)c3ccccc3)C2)c(C)c1 (stereo not drawn)	-8%	?	?	-1%	3%	7.6µM*	15µM*
Cc1cc2c(cc1[N+](=O)[O-])NC(CNC(C)C)CC2 (stereo not drawn)	-2%	12µM*	5%	3%	-3%	27µM*	17µM*
CCC(C)C(NC(=O)OC(C)(C)C)C(=O)NC1COC2CC(n3ccc(=O)[nH]c3=O)OC12 (stereo not drawn)	·	·	-2%	·	·	·	·
O=C(NCCS(=O)(=O)N1CCN(c2cccc(Cl)c2)CC1)c1ccc2c(c1)OCO2	8%	?	3%	-3%	0%	21µM*	?
O=c1ccsn1Cc1ccccc1	-2%	11µM*	-109%	?	2%	16%	11µM*
NC(=O)c1c(-c2cccs2)csc1N	1%	?	?	-4%	2%	-30%	?
CS(=O)(=O)N1CCN(Cc2ccc([N+](=O)[O-])cc2)CC1	-2%	?	-2%	3%	2%	?	?
O=C(NC1CCCCC1)c1cc(Nc2cccc(C(F)(F)F)c2)nc2ccccc12	-2%	·	13%	?	·	·	·
Cc1ccc(N2C(=O)C(Cl)=C(N3CCCCCC3)C2=O)cc1	3%	-5%	10%	6%	-4%	·	·
N#Cc1ccc(OCC(=O)Nc2ccc(S(=O)(=O)N3CCOCC3)cc2)cc1	-1%	12µM*	5%	0%	-1%	12µM*	30µM*
Cc1cccc(NC(=O)Cn2nc([N+](=O)[O-])c(Br)c2C)n1	0%	17µM*	-15%	-3%	0%	12µM*	21µM*
N=c1ccn(Cc2ccc(Cl)cc2)cc1	-5%	11µM*	2%	-2%	-2%	?	?
C/C(C/C(C)=C1/SC(=S)NC1=O)=C1\SC(=S)NC1=O	?	?	?	?	2%	-29%	?
O=C(Nc1ccccc1Sc1ccccc1)c1cnn2c1NC(=C1CC1)C=C2C(F)(F)F	·	·	-4%	·	·	·	·
N[C@@H](Cc1cc(-c2ccc(Cl)cc2Cl)cc(CP(=O)(O)O)c1O)C(=O)O	·	·	i	·	·	·	·
Cc1ccc(NC(=O)c2cccs2)cc1	·	3%	8%	?	2%	·	·
C=C(C)C(=O)Nc1cccc(C2=NOC3(C2)C[C@H](C(N)=O)N(C(=O)c2ccccc2C(=O)c2ccccc2)C3)c1 (stereo partly drawn)	?	11µM*	27%	-1%	7%	0.67µM*	0.85µM*
Cc1cccc(N2CCN(C(=S)c3ccc([N+](=O)[O-])cc3)CC2)c1	-6%	?	?	7%	-1%	24µM*	?
Cc1ccc(N2C(=O)NC(=O)/C(=C/C=C/c3ccco3)C2=O)cc1	-10%	?	?	?	0%	·	·
C[C@H](CC[C@@H]1OC1(C)C)C1CC[C@H]2[C@@H]3CC=C4C[C@@H](O)CC[C@]4(C)[C@H]3CC[C@]12C (stereo partly drawn)	·	·	220%[56.9 µM]	·	·	·	·
COc1ccc(CN(Cc2ccccc2)C(C)=O)cc1COc1ccc(NC(C)=O)cc1	·	·	-8%	·	·	·	·
CCOc1ccc(CCNC(=O)c2cccc(-n3c(C)nc4cccnc43)c2C)cc1	i	·	-1%	·	·	·	·
O=C(O)CCCNc1ccc(S(=O)(=O)Nc2ccccc2C(=O)O)cc1C(=O)O	·	?	19%	10%	2%	-26%	?
SMILES	PGK inhibitor	Tb PFK inh-1	RGS4 inh	Chronic BCR inh	USP2a inh	TbPFK ATP	Tb PFK inh-2
Cc1ccc(S(=O)(=O)C(CNC(=O)COc2ccccc2)c2ccco2)cc1 (stereo not drawn)	-3%	·	22%	-22%	·	·	·
COc1cc(/C=C/c2cccc[n+]2C)ccc1OCC(=O)Nc1ccccc1C	-6%	2%	-10%	-14%	-1%	·	·
Fc1ccc(CCNCc2ccc(Cl)c(Cl)c2)cc1	·	?	22%	2%	1%	15µM*	27µM*
O=C1CC(=O)N(Cc2cccs2)C(=O)N1	0%	-1%	?	11%	3%	·	·
CCc1nn(CCCC(=O)N2CCN(c3cc(Cl)ccc3C)CC2)c(=O)c2cc3occc3n12	5%	·	-20%	·	·	·	·
C=C(C)C(=O)Nc1cccc(C2=NOC3(C2)C[C@@H](C(N)=O)N(C(=O)/C=C/C=C/C)C3)c1 (stereo partly drawn)	?	3.8µM*	-26%	?	-1%	0.13µM*	0.19µM*
Cc1cc(C)nc(/N=C(\N)c2c(O)[nH]c(=O)[nH]c2=O)n1	-7%	?	28%	-1%	8%	?	-16%
CCc1nnc(NS(=O)(=O)c2ccc(NC(=O)COc3ccc(Cl)c(C)c3)cc2)s1	7%	5.4µM*	19%	-1%	-2%	2.4µM*	7.6µM*
COc1ccc2c(c1OC)C(Cc1ccccc1)N1CCc3cc4c(cc3C1=C2)OCO4 (stereo not drawn)	·	·	61%[56.9 µM]	·	·	·	·
CC(C)CCn1c(=O)c2sccc2n2c(CCCC(=O)NCCc3ccccc3)nnc12	i	·	2%	·	·	·	·
CCc1nnc2n1N(C(C)=O)C(c1ccc(C(C)(C)C)cc1)=C(C(C)=O)S2	1%	·	8%	-1%	·	·	·
COc1ccc(N=C(C)c2c(O)[nH]c(=O)[nH]c2=O)cc1	i	1%	-2%	-1%	-1%	·	·
O=S(=O)(c1cccnc1)N1CCN(c2nc(-c3cccs3)nc3ccccc23)CC1	·	·	28%	·	·	·	·
O=[N+]([O-])c1cc2c(cc1Br)CCN2	0%	3.4µM*	4%	1%	-2%	4.3µM*	6µM*
O=C(NCCc1ccc(F)cc1)Nc1ccc([N+](=O)[O-])cc1	2%	?	5%	7%	3%	?	?
Cc1ccc(C(=O)CSc2nnc(CNc3ccc(F)cc3)o2)cc1	-2%	17µM*	-16%	-23%	1%	?	24µM*
O=C(Nc1cccc(Cl)c1)c1cccc(N2C(=O)C3CC=CCC3C2=O)c1 (stereo not drawn)	-18%	27µM*	4%	-2%	0%	6µM*	13µM*
Cc1cc(OC(C)C(=O)Nc2c(C(=O)c3ccc(F)cc3)oc3ccccc23)ccc1Cl (stereo not drawn)	-1%	·	17%	·	·	·	·
O=c1[nH]sc2ccccc12	-3%	19µM*	-139%	?	1%	21µM*	27µM*
Cc1ccccc1-n1sc2cc(F)ccc2c1=O	-4%	2.7µM*	-134%	?	1%	?	11µM*
CCOc1ccc(OCC)c(Nc2nc3ccc(Cl)cc3n3cnnc23)c1	·	·	1%	·	·	·	·
Cc1ccc(S(=O)(=O)N2CCN(c3nc(-c4ccc(F)cc4)nc4cc(Cl)ccc34)CC2)cc1	·	·	19%	·	·	·	·
